A short description of assay [1]: glutamate transport activators, MN-1 cells, MN-1 cell line (AID 1612).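 Note: tested at 1 µM final; 0% = mean of DMSO vehicle wells on each plate; positive means more glutamate uptake than control and negative means less.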 Conditions: MN-1 motor neuron cells, stronger effect = higher value.
Assay [2] in a line: GFP-Q80 aggregate reduction, neuronal-like cells, cell-based, NGF-treated PC12, GFPQ80 (AID 1614).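 Note: lower means fewer inclusions and 0 means no inclusions at all.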 Conditions: PC12 NGF-treated GFP-polyQ80 inclusion reduction.
Assay [3] in a line: 75Q-TubH aggregate inhibition, S. cerevisiae, yeast (AID 1616). The settings on record: S. cerevisiae 75Q-TubH polyglutamine aggregation suppression; stronger effect = higher value.
A short description of assay [4]: P. berghei load reduction in hepatocytes – cell-based, HepG2, luciferase luminescence, HepG2 viability, primary screen (AID 624349; in the data active = parasite load remaining mostly below about 12%, no sharp cut-off; inactive = mostly above about 10%;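 note: 100% = mean of DMSO negative control wells on the same plate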). Conditions: P. berghei liver stage in HepG2, luciferase luminescence, concentration not given here; parasite load remaining: stronger effect = lower value; viability: measured here: HepG2 viability without parasites.
Assay [5] in a line: Wnt pathway potentiators raising nuclear beta-catenin – imaging, WNT3A-conditioned medium, mouse C2C12, NPC library, primary screen (AID 1117326; in the data active = nuclear beta-catenin stimulation mostly above about 4.2%, no sharp cut-off; inactive = mostly below about 10%). The settings on record: stronger effect = higher value.
Assay [6] can be described thus: compounds altering circadian rhythm period length – cell-based, LOPAC library, luminescence reporter (AID 2774).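 Note: values are relative to mean of DMSO wells on each plate.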 Conditions: circadian reporter cells, at 7 µM, actives lie on both sides.
Assay [7] is described as follows: compounds altering viability of human ES cells (AID 493140).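 Note: cells exposed to compounds for four days before counting.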 The settings on record: human embryonic stem cell survival screen; stronger effect = higher value.
Assay [8] deals with Hepatitis C virus NS3 helicase. In words: blockers of NS3h binding to ssDNA – biochemical, fluorescence polarization, LOPAC1280 library, primary screen (AID 687035; in the data active = inhibition above about 37%). The settings on record: Purified HCV NS3 helicase, Cy5-dT15 ssDNA binding fluorescence polarization; stronger effect = higher value; concentration not given here. On the technique in general: Polarisation of emitted light reports the rotation of a fluorescent probe.

A short description of assay [9]: compounds altering Cy5-DNA-NS3h complex signal – biochemical, LOPAC1280, artefact control for HCV NS3 helicase inhibitor project (AID 687037). The settings on record: Cy5-DNA-NS3h complex fluorescence interference counterscreen. (A counterscreen serves to expose hits that act by an unwanted route or on another target.)
The nature of assay [10]: human hepatoma cell viability loss – ATP luminescence, cytotoxicity control for P. falciparum antimalarial project, primary screen (AID 2303;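 active = inhibition above 50%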;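 note: 0% = DMSO wells and 100% = digitonin-killed cells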). Conditions: HepG2 viability, 24-48 h, at 10 µM, stronger effect = higher value.
Assay [11] has as its target L-lactate dehydrogenase (Plasmodium falciparum (isolate CDC / Honduras)) (UniProt Q27743). In words: PfLDH activity inhibition – cell lysate, 3D7 strain, counter-screen for P. falciparum growth inhibition project (AID 2304).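 Note: 0% = vehicle and 100% = reference inhibitor.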 Conditions: P. falciparum 3D7 crude extract, LDH APAD/NBT absorbance; at 2 µM; stronger effect = higher value.
Assay [12] in a line: inhibition of 3D7 malaria parasite growth – strain 3D7 (AID 2306).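 Note: 0% = DMSO wells and 100% = chloroquine plus artemisinin control wells.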 The settings on record: P. falciparum 3D7 erythrocytic growth, LDH absorbance, 72 h; at 2 µM; stronger effect = higher value.
Assay [13] can be described thus: signal quenchers or enhancers, Cy5 substrate/SSB – biochemical, NIH Clinical Collection, E. coli SSB, artefact control for HCV NS3 helicase inhibitor project (AID 743268). Conditions: Cy5-oligo bound E. coli SSB, fluorescence interference.
In assay [14] the test system is Hepatitis C virus NS3 helicase. In words: blockers of NS3h binding to DNA – biochemical, fluorescence polarization, NIH Clinical Collection, primary screen (AID 743270). The settings on record: NS3 helicase binding to Cy5-dT15 DNA, stronger effect = higher value, concentration not given here.
Assay [15] addresses Single-stranded DNA-binding protein (Escherichia coli (strain K12)) (UniProt P0AGE0). In words: SSB-ssDNA binding inhibitors – biochemical, fluorescence polarization, NIH Clinical Collection, counter-screen for HCV NS3 helicase inhibitor project (AID 743271; in the data active = inhibition above about 28%). The settings on record: E. coli SSB-DNA binding, stronger effect = higher value, concentration not given here.
Assay [16] is described as follows: compounds distorting NS3 helicase fluorescence signal – biochemical, NIH Clinical Collection, artefact control for HCV NS3 helicase inhibitor project (AID 743272).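 Note: HCV NS3 helicase with a Cy5 labelled single stranded DNA probe.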 Conditions: fluorescence interference counterscreen, HCV NS3 helicase assay; stronger effect = lower value.
The subject of assay [17] is Neuropilin-2 / VEGF-C interaction (human). In words: small molecules blocking Neuropilin-2/VEGF-C interaction – biochemical, microplate binding format, z-score (AID 743281). Conditions: microplate NRP2/VEGF-C binding assay; stronger effect = lower value.

Molecules are shown by their SMILES. Where “and” joins values, the source holds several entries; their conditions need not be identical. Equal values may be shown once. A structure can be active in one record and inactive in another. Calls of active or inactive are those of the source. Unless noted, the rule behind the calls is not given here.

The term viability denotes a read-out of living cells in per cent, often relative to untreated cells. The inhibition is the drop in the measured response relative to a control, in per cent.

Chain of L-lactate dehydrogenase (Plasmodium falciparum (isolate CDC / Honduras)) (Q27743 whole entry, looked up): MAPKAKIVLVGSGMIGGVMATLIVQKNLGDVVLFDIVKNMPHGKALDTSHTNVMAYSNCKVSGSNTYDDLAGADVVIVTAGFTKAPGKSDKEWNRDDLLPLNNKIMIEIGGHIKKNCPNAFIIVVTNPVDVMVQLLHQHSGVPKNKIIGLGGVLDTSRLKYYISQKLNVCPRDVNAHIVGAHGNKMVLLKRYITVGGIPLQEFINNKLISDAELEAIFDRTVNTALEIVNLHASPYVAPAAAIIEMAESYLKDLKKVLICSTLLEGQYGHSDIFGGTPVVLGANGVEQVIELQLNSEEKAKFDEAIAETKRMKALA

`N[C@@H](CCC(=O)N[C@@H](CS)C(=O)NCC(=O)O)C(=O)O`: the glutamate uptake change in [1] is 13.8%. The inclusion score in [2] is 2. The aggregation suppression score in [3] came out at 1.61. Also, in assay [4], the parasite load remaining is 31.4% (inactive) and the viability is 68.2%. Also, in assay [5] (at 10 µM), the nuclear beta-catenin stimulation was -1% (inactive). The nuclear beta-catenin stimulation in [5] (stimulation, at 2 µM) amounted to 4%.
In the case of `Cc1c(C(N)=O)cc([N+](=O)[O-])cc1[N+](=O)[O-]`, the glutamate uptake change in assay [1] is -10.4%. In addition, the inclusion score in assay [2] was 2. Moreover, the aggregation suppression score in assay [3] was determined as 0.968. Besides, in [4], the parasite load remaining was 143% (inactive) and the viability worked out at 90.9%. For the same compound, the nuclear beta-catenin stimulation in assay [5] (at 10 µM) was -0.3% (inactive). Besides, the nuclear beta-catenin stimulation in assay [5] (stimulation, at 2 µM) is -0.9%.
Take `CCCCCC(C)N` (centres undefined): the glutamate uptake change in [1] stood at 3.71%. In assay [2], this compound gave an inclusion score of 2. In [3], this compound returned an aggregation suppression score of 0.962. In assay [4], the parasite load remaining was 115% (inactive) and 42.4% (inactive); the viability was 77.1% and 86.1%. In addition, the nuclear beta-catenin stimulation in assay [5] (at 10 µM) is 1.8% (inactive). The nuclear beta-catenin stimulation in [5] (stimulation, at 2 µM) was found to be 3.7%.
As for `S=P(N1CC1)(N1CC1)N1CC1`, in assay [1], the glutamate uptake change amounted to 2.63%. In assay [2], this compound displayed an inclusion score of 1.5. This compound also gave an aggregation suppression score in [3] of 0.449. In assay [4], the parasite load remaining was 137% (inactive) and 49.2% (inactive). The viability in [4] was 91% and 141%. Also, the nuclear beta-catenin stimulation in assay [5] (at 10 µM) is -0.7% (inactive); in [5] (stimulation, at 2 µM), -0.3%.
Turning to `Fc1ccc(C(c2ccc(F)cc2)N2CCN(C/C=C/c3ccccc3)CC2)cc1`, in [1], the glutamate uptake change was 9.47%. This compound also returned an aggregation suppression score in assay [3] of 1.1. The period change in assay [6] is -0.2 h (inactive). Further, the survival in assay [7] is 3.67 (inactive). Besides, the inhibition in assay [8] was -1% (inactive). The fluorescence ratio (interference) in assay [9] was 1 (inactive). In addition, the nuclear beta-catenin stimulation in assay [5] (at 10 µM) is 1.1% (inactive); in assay [5] (stimulation, at 2 µM) it was -2.5%.
As for `CCCCOc1ccc(C(=O)CCN2CCCCC2)cc1`, the glutamate uptake change in assay [1] was 1.68%. The aggregation suppression score in assay [3] was 1.27. For the same compound, the survival in assay [7] was 4.92 (inactive). The nuclear beta-catenin stimulation in assay [5] (at 10 µM) is 1.2% (inactive); in assay [5] (stimulation, at 2 µM) it was -0.2%.
The like results for `CC/C(=C(/CC)c1ccc(O)cc1)c1ccc(O)cc1` were, in that order, -14.4%, 0.447, 3.75 (inactive), 21.1% (inactive) and -0.2%.
As for `COC(=O)[C@H]1[C@H]2C[C@@H]3c4[nH]c5cc(OC)ccc5c4CCN3C[C@H]2C[C@@H](OC(=O)c2cc(OC)c(OC)c(OC)c2)[C@@H]1OC`, the glutamate uptake change in assay [1] is 4.63%. Also, in assay [3], the aggregation suppression score is 1.07. For the same compound, the period change in assay [6] was 0.165 h (inactive). The survival in [7] is 6.17 (inactive). Further, in [4], the parasite load remaining is 23.5% (inactive) and 21.7% (inactive) and 13.3% (active); the viability was 102% and 74.9% and 89.3%. Besides, the inhibition in assay [8] is -4% (inactive). Moreover, in [9], the fluorescence ratio (interference) was 1 (inactive). Moreover, the nuclear beta-catenin stimulation in assay [5] (at 10 µM) was 1.8% (inactive). The nuclear beta-catenin stimulation in [5] (stimulation, at 2 µM) came to 2.2%.
For `CN(Cc1cnc2nc(N)nc(N)c2n1)c1ccc(C(=O)N[C@@H](CCC(=O)O)C(=O)O)cc1`, the glutamate uptake change in assay [1] was found to be 10.9%. Moreover, the aggregation suppression score in assay [3] came out at 0.131. Further, the inhibition in assay [10] is -2% (inactive); in assay [11] it was 1% (inactive); in assay [8], -1% (inactive); in assay [14], 1.19% (inactive); in assay [15], 26.9% (inactive). In addition, the growth inhibition in assay [12] is 91% (active). Further, the period change in assay [6] was 0.835 h (inactive). Besides, the survival in assay [7] was 39.6 (inactive). Also, in assay [4], the parasite load remaining was 8.84% (inactive) and 39.4% (inactive) and 21.9% (inactive). Also, the viability in assay [4] was 38.7% and 143% and 94.1%. Also, the fluorescence ratio (interference) in assay [9] was 1 (inactive). For the same compound, the fluorescence ratio in [13] and in [16] was 0.92 (inactive) in each case. In assay [17], the z-score was -1.5 (inactive). The nuclear beta-catenin stimulation in assay [5] (at 10 µM) is 74% (active); in assay [5] (stimulation, at 2 µM), 41%.

The record behind these values is PubChem BioAssay.
